Efflux pump inh – inhibitors of Candida antifungal efflux pumps expressed in yeast; S. cerevisiae Candida pump triplex, Nile Red efflux; inhibition, % at 10 µM; actives 0.44% (n = 330,000); AID 485275;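 active = plate passing quality check with inhibition over a set limit, or well fluorescence over plate mean plus 4 SD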;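 also: Nile Red retained in pooled yeast measured as flow cytometry median fluorescence; 0% = buffer negative control and 100% = Enniatin B positive control; higher means more Nile Red kept so more efflux inhibition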
GRK2 inh – blocks RNA aptamer binding to human GRK2. AID 488847. actives 0.59% (n = 330,000). bead flow cytometry, FAM-aptamer displacement from GRK2. inhibition of aptamer binding, % at 10 µM. P25098;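 active = inhibition of aptamer binding above 40%, roughly 3 SD of noise, on plates passing a quality check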;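 also: median bead fluorescence of bound FAM aptamer so fluorescent compounds give negative values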
ATG4B inhibitor – blocks human ATG4B protease cleavage of LC3 substrate. actives 0.51% (n = 340,000). Q9Y4P1. ATG4B cleavage of LC3-PLA2, NBD-HPC fluorescence, 1 h. AID 504462. inhibition, % at 8.33 µM; in the data active = inhibition above about 40%
Target sequence (Q9Y4P1 whole entry, looked up): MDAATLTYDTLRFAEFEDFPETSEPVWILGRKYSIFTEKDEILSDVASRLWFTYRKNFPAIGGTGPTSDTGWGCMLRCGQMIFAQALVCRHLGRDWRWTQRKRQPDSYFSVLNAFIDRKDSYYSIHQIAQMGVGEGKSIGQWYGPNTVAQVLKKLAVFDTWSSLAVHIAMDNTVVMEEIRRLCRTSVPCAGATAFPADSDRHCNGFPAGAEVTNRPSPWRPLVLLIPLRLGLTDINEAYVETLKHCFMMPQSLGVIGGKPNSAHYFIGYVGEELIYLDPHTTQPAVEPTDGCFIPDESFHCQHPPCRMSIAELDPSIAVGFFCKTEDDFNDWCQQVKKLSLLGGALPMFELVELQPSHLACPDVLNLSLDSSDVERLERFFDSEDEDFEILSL
Yeast superoxide – yeast age-related superoxide inhibition as caloric restriction mimetic; superoxide response (% of plate mean), % at 10 µM; actives 0.18% (n = 330,000); AID 2690; S. cerevisiae aged cells, superoxide DHE fluorescence; stronger effect = lower value;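 active = superoxide response under a set limit, about three screen SD below normal, cut at about 65% in these data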;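 also: yeast aged for seven days with compound at 30 °C before DHE staining; 100% = average MFI of all compound-treated wells on the plate with controls excluded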
GRK2 inh confirm – human GRK2 inhibition confirmation, cherry pick 1 | shares compounds with GRK2 inh | bead-bound GRK2, FAM-aptamer displacement, flow cytometry | aptamer displacement, % at 10 µM | actives 4% (n = 2,000) | AID 504451;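 active = aptamer displacement above 40%, near three times the noise of non-fluorescent compounds, on plates passing quality checks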;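 also: negative values mostly reflect intrinsic compound fluorescence rather than true enhancement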
FAM quench CP1 – counter-screen for GRK2 aptamer inhibitors: fluorescent aptamer quenchers | shares compounds with GRK2 inh | Carboxyfluorescein RNA aptamer on beads, flow cytometry quenching; stronger effect = lower value | fluorescence response (% of DMSO), % at 10 µM | 2,000 tested, under 10 active | AID 504580;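 active = compounds that quench the bead-bound fluorescent RNA probe, cutting fluorescence to under half of the solvent control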;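 also: counterscreen run without GRK2 so only probe quenching by compound is measured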
GRK2 confirm 2 – human GRK2 inhibition confirmation, cherry pick 2 | bead-bound GRK2, FAM-aptamer displacement, flow cytometry | shares compounds with GRK2 inh | 360 tested, under 10 active | inhibition of aptamer binding, % at 10 µM | AID 504782;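 active = inhibition of aptamer binding above 40%, about triple the noise seen with nonglowing compounds, on plates passing quality control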;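 also: negative values mostly come from compounds that fluoresce themselves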
Aptamer quench 2 – counter-screen for GRK2 aptamer inhibitors: fluorescent aptamer quenchers; change in fluorescence (kMESF span), kMESF (test concentration not listed); shares compounds with GRK2 inh; 25 tested, under 10 active; Streptavidin beads, FAM-RNA aptamer fluorescence quenching, flow cytometry;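 active = compounds quenching the bead-bound labeled aptamer, with fluorescence dropping by more than 37 kMESF over the dose range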
FAM quench CP2 – aptamer fluorescence quenching in GRK2 counter-screen; shares compounds with GRK2 inh; carboxyfluorescein RNA aptamer beads, flow cytometry quenching; stronger effect = lower value; fluorescence response vs DMSO, % at 10 µM; 360 tested, under 10 active;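 active = response vs DMSO under 50%, meaning signal dropped by over half, treated as fluorescence quencher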;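 also: labelled aptamer on streptavidin beads without GRK2 as a quench counter-screen; 100% = bead fluorescence of DMSO wells and lower means quenching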
* marks the source's active call; other numbers are inactive results. Compounds with a hit are over-represented: about 1.6% of the library has one in this group of screens.

How did CC(Oc1ccccc1F)C(=O)NNC(=O)c1cc2ccccc2o1 (configuration not stated) do in these assays?
Efflux pump inh: 0; GRK2 inh: 2; ATG4B inhibitor: -2; Yeast superoxide: 92

Results for Clc1cccc(C[n+]2cc(-c3ccccc3)n3c2CCC3)c1 ?
Efflux pump inh: 0; GRK2 inh: 0; ATG4B inhibitor: 4; Yeast superoxide: 101

How did C=CCSC1=N/C(=C\c2ccc3c(c2)OCO3)C(=O)S1 do in these assays?
Efflux pump inh: 0; GRK2 inh: 3; ATG4B inhibitor: 6; Yeast superoxide: 103

How did COc1ccc(-c2csc3nc(-c4ccc(C)cc4)oc(=O)c23)cc1OC do in these assays?
Efflux pump inh: 0; GRK2 inh: 79*; ATG4B inhibitor: 4; Yeast superoxide: 148; GRK2 confirm 2: 65*; Aptamer quench 2: 3.3; FAM quench CP2: 101

Results for Cc1ccccc1C(=O)NNC(=O)c1cccc([N+](=O)[O-])c1 ?
Efflux pump inh: 0; GRK2 inh: 60*; ATG4B inhibitor: -1; Yeast superoxide: 112; GRK2 inh confirm: -4; FAM quench CP1: 101

What do the screens show for `Cc1cccnc1NC(=O)CCNC(=O)c1ccccc1Cl`?
Efflux pump inh: 0; GRK2 inh: 44*; ATG4B inhibitor: -4; Yeast superoxide: 102; GRK2 confirm 2: 12; FAM quench CP2: 102

Results for Cc1cc(NC(=O)COC(=O)[C@@H](NS(=O)(=O)c2ccccc2)C(C)C)no1 ?
Efflux pump inh: 0; GRK2 inh: 2; ATG4B inhibitor: -5; Yeast superoxide: 74

Results for COc1ccc(Cl)cc1C(=O)NNC(=O)COC(=O)CC(NC(C)=O)c1ccccc1 (configuration not stated) ?
Efflux pump inh: 0; GRK2 inh: 4; ATG4B inhibitor: 4; Yeast superoxide: 92

Results for O=C1CC(=O)N(Cc2ccco2)C(=S)N1 ?
Efflux pump inh: 0; GRK2 inh: 68*; ATG4B inhibitor: 46*; Yeast superoxide: 116; GRK2 inh confirm: -4; FAM quench CP1: 99

Results for COc1ccc(S(=O)(=O)N(C)C[C@H]2Oc3c(NC(=O)C4CC4)cccc3C(=O)N([C@H](C)CO)C[C@@H]2C)cc1 ?
Efflux pump inh: 1; GRK2 inh: 3; ATG4B inhibitor: -5; Yeast superoxide: 84

Results for Cc1ccc(NC(=O)C2CCC(=O)N2)cc1C (configuration not stated) ?
Efflux pump inh: 0; GRK2 inh: 0; ATG4B inhibitor: -9; Yeast superoxide: 118

What do the screens show for `O=C(CCC1CCCN(C(=O)CCN2CCCCC2=O)C1)NCc1ccccc1F` (configuration not stated)?
Efflux pump inh: 0; GRK2 inh: 17; ATG4B inhibitor: 6; Yeast superoxide: 109; GRK2 inh confirm: -5; FAM quench CP1: 101

How did Cc1cccc(-n2ccc(=O)c(C(=O)Nc3ccc(S(=O)(=O)Nc4nccc(C)n4)cc3)n2)c1 do in these assays?
Efflux pump inh: 0; GRK2 inh: 94*; ATG4B inhibitor: -3; Yeast superoxide: 107; GRK2 inh confirm: 1; FAM quench CP1: 99

How did COc1ccc(CNC(=O)CN2CCN(c3ccc(F)cc3)CC2)cc1 do in these assays?
Efflux pump inh: 0; GRK2 inh: 0; ATG4B inhibitor: -3; Yeast superoxide: 90

What do the screens show for `C=CCN1C(=O)/C(=C/c2ccsc2)SC1=S`?
Efflux pump inh: 0; GRK2 inh: 1; ATG4B inhibitor: 4; Yeast superoxide: 107

How did CC[n+]1ccc(C[n+]2ccccc2)c2ccccc21 do in these assays?
Efflux pump inh: 0; GRK2 inh: 54*; ATG4B inhibitor: 39; Yeast superoxide: 95; GRK2 inh confirm: 3; FAM quench CP1: 95

What do the screens show for `Cc1cccn2c(=O)c3cc(C(=O)NCCN4CCOCC4)c(=N)n(CCN4CCOCC4)c3nc12`?
Efflux pump inh: 0; GRK2 inh: 41*; ATG4B inhibitor: -1; Yeast superoxide: 101; GRK2 inh confirm: -1; FAM quench CP1: 97

What do the screens show for `CC(Oc1ccc(Cl)cc1)c1ccnn1S(=O)(=O)c1ccccc1` (configuration not stated)?
Efflux pump inh: 0; GRK2 inh: 0; ATG4B inhibitor: -8; Yeast superoxide: 88

How did Cc1cccc(NC(=O)c2ccccc2O)c1C do in these assays?
Efflux pump inh: 0; GRK2 inh: 0; ATG4B inhibitor: -3; Yeast superoxide: 78

Results for O=C(O)c1ccc(-n2c(-c3cc(-c4ccco4)[nH]n3)n[nH]c2=S)cc1 ?
Efflux pump inh: 0; GRK2 inh: 80*; ATG4B inhibitor: 6; Yeast superoxide: 95; GRK2 inh confirm: 4; FAM quench CP1: 99

How did Cc1ccc(S(=O)(=O)N(C)CC(=O)O/N=C(\N)c2ccccn2)cc1 do in these assays?
Efflux pump inh: 0; GRK2 inh: 100*; ATG4B inhibitor: -8; Yeast superoxide: 112; GRK2 inh confirm: 1; FAM quench CP1: 102

How did COc1ccc(-c2csc(Nc3ccc(S(N)(=O)=O)cc3)n2)cc1 do in these assays?
Efflux pump inh: 0; GRK2 inh: 44*; ATG4B inhibitor: 0; Yeast superoxide: 98; GRK2 confirm 2: -11; FAM quench CP2: 100

Results for O=C(CCn1c(=S)[nH]c2cc3c(cc2c1=O)OCO3)N1CCc2ccccc2C1 ?
Efflux pump inh: 0; GRK2 inh: 3; Yeast superoxide: 95

What do the screens show for `Cc1ccc2[nH]c(CNC(=O)C3CCCCC3)cc2c1`?
Efflux pump inh: 0; GRK2 inh: 60*; ATG4B inhibitor: -4; Yeast superoxide: 105; GRK2 inh confirm: 6; FAM quench CP1: 101

What do the screens show for `CC(=O)N/C(=N/c1nc(C)cc(C)n1)Nc1cccc(C)c1C`?
Efflux pump inh: 0; GRK2 inh: 17; ATG4B inhibitor: 1; Yeast superoxide: 94; GRK2 inh confirm: 0; FAM quench CP1: 98

Results for CCOC(=O)c1ccccc1NC(=O)C1CC(=O)N(C(C)(C)C)C1 (configuration not stated) ?
Efflux pump inh: 0; GRK2 inh: 0; ATG4B inhibitor: -4; Yeast superoxide: 105

How did CS(=O)(=O)Oc1ccc2c(c1)O/C(=C\C=C\c1ccccc1)C2=O do in these assays?
Efflux pump inh: 0; GRK2 inh: 49*; ATG4B inhibitor: 2; Yeast superoxide: 107; GRK2 inh confirm: -5; FAM quench CP1: 97

How did Cc1noc(C)c1CSc1ccccc1C(=O)O do in these assays?
Efflux pump inh: 0; GRK2 inh: 0; ATG4B inhibitor: 6; Yeast superoxide: 113

Bioassay records deposited in PubChem BioAssay by several laboratories.
